KB-3-1 tox: kills parental KB-3-1 adenocarcinoma cells. KB-3-1 viability, CellTiter-Glo ATP luminescence, 72 h. Potency, µM (series often up to 46.1 µM), usual class: cytotoxic. 400,000 tested, 1.4% active. AID 1347075; also: % is scaled to controls: 0 for no effect and ±100 for the full control effect; nearly all actives have a fitted effect of over 60% in size
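Luminescent ATP read-out (CellTiter-Glo) measures survival of drug-naive KB-3-1 cells after 72 h compound exposure at 37 °C. Titration series was screened from lowest to highest concentration, with DMSO vehicle plates as background controls.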
TGFb SMAD3 inh: TGF-b pathway inhibition; Potency, µM (highest dose often 46.1 µM), inactives show top-dose activity, negative = inhibition, actives largely listed as inhibitors; 410,000 tested, 1.2% active; HepG2 CAGA-GFP TGF-b/SMAD3 reporter, GFP fluorescence, 18 h; TGF-beta stimulated, 500 pg/mL final; AID 588855; also: % is scaled to controls: 0 for no effect and ±100 for the full control effect; nearly all actives have a fitted effect of over 65% in size
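First, reporter cells (HEPG2 CAGA-GFP) rested 2 h at 37 degrees C. Next, compounds were pinned in and TGF-beta added to 500 pg/mL final. After 18 h, GFP was imaged per cell and summed per well.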
HT1080 IDH1KD tx: HT-1080 IDH1 knockdown cell toxicity (counter line). HT-1080 IDH1 knockdown viability, ATP luminescence, 48 h. Potency, µM (top dose mostly 46.1 µM), without a hit: top-dose activity, negative = toxicity, most hits filed as cytotoxic. 360,000 tested, 2% active;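 also: 0% = DMSO wells and -100% = cell-free medium wells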
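After a 2 h attachment period, IDH1KD HT-1080 cells took pin-transferred compound for 48 h at 37 °C; ATP-based luminescence after 10 min room-temperature reagent incubation reported viability.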
HepG2 tox: HepG2 cytotoxicity, counter-screen for TGF-b inhibitors | HepG2 CAGA-GFP viability, ATP luminescence, 18 h | Potency, µM (doses to about 46.1 µM), without a hit: top-dose activity change, negative = cytotoxicity, most hits filed as cytotoxic | 410,000 tested, 0.76% active | AID 588856
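HepG2 CAGA-GFP cells (1000/well, DMEM with 1% FBS) received compound, then TGF-beta at 500 pg/mL final, and were incubated 18 hours at 37 degrees C. Viability was read by CellTiter-Glo luminescence. Media-only wells were set as complete cell-killing and DMSO as no toxicity.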
KB-V1 MDR tox: kills drug-selected multidrug resistant KB-V1 cells; KB-V1 MDR cells viability, CellTiter-Glo, 72 h; 400,000 tested, 3.4% active; Potency, µM (series often up to 46.1 µM), most hits filed as cytotoxic; AID 1347076; also: % is scaled to controls: 0 for no effect and ±100 for the full control effect; nearly all actives have a fitted effect of over 60% in size
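In this primary screen, KB-V1 cells overexpressing P-gp are incubated with library compounds (lowest to highest concentration) for 72 h at 37 degrees C before a luminescent ATP viability read.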
HT1080NT lethal: kills 2HG-producing HT-1080-NT fibrosarcoma cells. HT-1080-NT fibrosarcoma viability, CellTiter-Glo ATP luminescence, 48 h. Potency, µM (series often up to 46.1 µM), for inactives: at the highest dose activity, negative = less viability, most hits filed as cytotoxic. 360,000 tested, 1.6% active. AID 686970;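 also: NT is the 2HG producing partner of a matched IDH1 knockdown line; 0% = DMSO-treated cells and -100% = media-only wells without cells; nearly all actives have a fitted effect of over 55% in size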
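A 48-hour cytotoxicity screen used HT-1080-NT cells plated 2 hours before compound delivery. ATP-based CellTiter-Glo luminescence measured viability, normalized to DMSO and no-cell controls.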
Starred values were filed as active, the others as inactive; i = inactive; ? = inconclusive; · = no result given; [ ] = remark or other dose. In the library only some 6.6% were active in any assay of this set; here they are far more common. Calls follow the shape of the dose curve; as a rule, active = well fitted curve in the direction sought with a large enough effect; inconclusive = small, poorly fitted or top-dose-only effect, or another doubt; inactive = no such curve, though single readings can be large; an effect the other way counts as inactive or inconclusive. Potency is read from the fitted curve at half-maximal effect.

SMILES | KB-3-1 tox | TGFb SMAD3 inh | HT1080 IDH1KD tx | HepG2 tox | KB-V1 MDR tox | HT1080NT lethal
COc1cc(C(=O)COC(=O)c2cc([N+](=O)[O-])ccc2N2CCOCC2)ccc1OC(F)F | 21µM* | -24% | -12% | -9% | ? | 0%
CN(Cc1ccccc1)C(=O)c1oc(=O)c2ccccc2c1-c1ccccc1 | i | 14% | -20% | -13% | 8.2µM* | -13%
CC(C)(C)S(=O)N1Cc2cc(C(=O)Nc3ccc(-c4ccccc4)cc3)nc(-c3cccc(-c4cc5ccccc5o4)c3)c2[C@@H]1CCO (some centres undefined) | i | ? | ? | -57% | i | ?
Cc1c(C(=O)NCc2ccc(C(F)(F)F)cc2)sc(=O)n1Cc1cccc(F)c1 | ? | ? | ? | -34% | ? | ?
COc1ccc(-c2nc(SCC(=O)Nc3ccc4c(c3)OCCO4)c(-c3ccccc3)[nH]2)cc1 | i | ? | · | -22% | i | ·
CC1CCN(CCCNC(=O)c2ccc3c(Cl)c4c(nc3c2)CCCC4)CC1 | ? | -5% | 21µM* | -10% | i | ?
COc1ccc(-c2noc(C3CCCN(C(=O)c4ccc(C)cc4)C3)n2)cc1 (centres undefined) | i | ? | 16µM* | 12% | i | ?
Nc1ncc(Br)cc1S(=O)(=O)NCCC(=O)N1CCN(c2ccccn2)CC1 | i | 10% | 9% | -1% | i | -2%
C[N+](C)(C)CCC(=O)N1C/C(=C/c2ccccc2)C(=O)/C(=C\c2ccccc2)C1 | ? | 7.9µM* | 4.1µM* | -100% | 10µM* | ?
Oc1c(Cl)cc(Cl)cc1/C=C/c1ccc2cccc(O)c2n1 | ? | ? | ? | -38% | ? | ?
Nc1nsc2ccccc12 | ? | ? | 2.5µM* | -79% | ? | 2.5µM*
CCN(CC)c1ccc2cc(-c3nc(-c4ccc(OC)cc4)cs3)c(=O)oc2c1 | i | -70% | 10% | 0% | 18µM* | 7%
Cn1c(-c2ccc3c(c2)OCO3)cnc1NCc1ccccc1 | ? | -25% | ? | -3% | 13µM* | ?
N=C1SCC(=O)N1c1ccc(Cl)cc1 | 15µM* | 6% | 5% | -14% | ? | 5%
Oc1ccc(Br)cc1/C=N/NC(=S)NCCc1ccccc1 | ? | ? | ? | -185% | i | ?
CN(C)CCCNc1c2c(nc3ccccc13)CCC2 | ? | ? | -19% | -35% | i | -29%
COC(=O)c1cccc(NC(=O)c2cc3sccc3n2C)c1 | i | -1% | 4% | -7% | 9.2µM* | 3%
CCOC(=O)c1c(CN2CCOCC2)n(-c2ccccc2)c2cc(Br)c(O)cc12 | i | -6% | -8% | -17% | i | 6%
Cc1coc2c1c(C)cc1oc(=O)c(CC(=O)NCCc3ccc(Cl)cc3)c(C)c12 | · | 0% | · | -5% | · | ·
O=C(NCC(=O)N1CC=C(c2ccccc2)CC1)c1ccccc1Br | ? | -8% | -13% | 0% | ? | -13%
O=[N+]([O-])c1ccc(Cl)c(/C=N/n2c(COc3ccccc3)n[nH]c2=S)c1 | i | -19% | -11% | -6% | 16µM* | ?
O=C(NCc1ccc(F)cc1)C1CCCN(c2ncnc3onc(-c4ccc(F)cc4)c23)C1 (centres undefined) | i | -15% | · | -24% | i | ·
Cc1ccc(-c2nnc3c(C(F)(F)F)nc4ccccc4n23)cc1 | ? | ? | 12% | -42% | 21µM* | 4%
CCn1ccc2cc(S(=O)(=O)N3CCC(C(=O)NCCOC)CC3)ccc21 | i | -17% | · | -22% | ? | ·
COc1cc(C(=O)OCC(=O)N2CCCCCC2)c([N+](=O)[O-])cc1OC | i | 14% | 5% | 3% | ? | 7%[9.24 µM]
SMILES | KB-3-1 tox | TGFb SMAD3 inh | HT1080 IDH1KD tx | HepG2 tox | KB-V1 MDR tox | HT1080NT lethal
O=C1NC(c2ccc(O)cc2)Nc2ccccc21 (centres undefined) | ? | 0% | ? | -12% | ? | ?
COc1cccc(C(C(=O)Nc2ccc(F)cc2)N(C(=O)Cn2nnc3ccccc32)C2CC2)c1 (centres undefined) | i | -24% | -13% | -1% | ? | 8%
FC(F)(F)c1nnc2c(Sc3ccccc3)nc3ccccc3n12 | 12µM* | ? | ? | -42% | ? | ?
Cc1cc(C)c2nc(SCC(=O)Nc3ccccc3N3CCOCC3)c(C#N)cc2c1 | i | 1% | 2% | -14% | i | 5%
CCCN(CCC)CC(O)Cn1cc(/C=C/C(=O)c2ccc(C)cc2)c2ccccc21 (centres undefined) | i | ? | · | 8.9µM* | i | ·
CC(C)NC(=O)C1(C#N)C=C1c1ccccc1 (centres undefined) | 8.2µM* | · | ? | · | ? | 16µM*
COc1ccc(CNC(=O)c2ccc(N3CCCC3)c(NC(=O)NCc3ccc(F)cc3)c2)cc1 | ? | ? | · | -26% | i | ·
COC(=O)c1ccccc1NC(=O)Cn1ncc2c(C)n(Cc3ccc(F)cc3)c(C)c2c1=O | i | ? | · | -36% | i | ·
O=C(COc1cccc(C(F)(F)F)c1)Nc1ccccc1N1CCCCC1 | i | 2% | -1% | -10% | i | 2%
COc1ccccc1N1CCN(C2=Nc3cccc4cccc2c34)CC1 | ? | -14% | 13µM* | -20% | i | ?
Cc1cccc(C)c1-n1nnnc1C(c1ccnc2ccccc12)N1CCN(c2ccccc2F)CC1 (centres undefined) | ? | · | 13% | · | 16µM* | 19%
Fc1ccc(NC(=S)Nc2ccccc2OC(F)F)cc1Cl | ? | ? | ? | -29% | 16µM* | ?
COc1ccc(-c2ccc([C@H]3[C@@H]4C=CCC[C@@]4(C)C(=O)N3Cc3ccccc3)c(F)c2)cc1 | ? | -24% | ? | -10% | 7.3µM* | ?
CCc1ccc(NC(=O)CC2C(=O)OCCN2CC)cc1 (centres undefined) | i | ? | · | -29% | i | ·
O=C(Nc1cccc(F)c1)N1CCc2nc(NCc3cccc(Oc4ccccc4)c3)ncc2C1 | ? | ? | ? | -15% | 18µM* | 23µM*
CCSc1oc(-c2ccco2)nc1S(=O)(=O)c1ccc(Br)cc1 | i | -13% | · | -35% | i | ·
CCOC(=O)Cc1csc(N/N=C/c2cccc([N+](=O)[O-])c2)n1 | i | 2% | 9% | 8% | i | 3%
Cc1ccc2nc(-c3ccccc3)cc(C(=O)NNC(=O)c3csc(N4CCOCC4)n3)c2c1 | i | -1% | -18% | -12% | 21µM* | -1%
CC(=O)Nc1ccc(-c2ccnc3c2CC(C)(C(=O)Nc2ccc(Cl)c(C(F)(F)F)c2)O3)cc1 (centres undefined) | ? | ? | 16µM* | -59% | ? | ?
Cc1ccc2c(=O)cc(C(=O)Nc3c(C(=O)c4ccccc4)oc4ccccc34)oc2c1C | i | -2% | · | -8% | i | ·

Source: PubChem BioAssay (National Center for Advancing Translational Sciences (NCATS))
